Measurements taken from PubChem BioAssay (NCI).
This is part of a sample that, as a whole, favours compounds with a hit. Of some 79,000 tested, about 15% had one in any assay. Cut-off read from the data, not from the text of the source: active = growth inhibition above about 70%; inactive = the rest.

Tests used:
[1] = NCI Yeast Anticancer Drug Screen. Data for the rad50 strain (AID 155);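 note: 0% = growth of vehicle-only cultures of the same strain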; settings: S. cerevisiae rad50 strain growth inhibition; at 50.0 µM; active compounds read high
Outline: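 Readout: growth inhibition relative to vehicle-treated cultures. Compound exposure was carried out in a genetically defined yeast strain deficient in DNA damage repair.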

[2] = NCI Yeast Anticancer Drug Screen. Data for the mec2-1 strain (AID 157); settings: S. cerevisiae mec2-1 strain, at 50.0 µM, active compounds read high
Outline: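 Growth inhibition is read against vehicle-treated controls after compound exposure of the mec2-1 yeast strain, which is defective in DNA damage repair or cell cycle control.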

[3] = NCI Yeast Anticancer Drug Screen. Data for the sgs1 mgt1 strain (AID 161);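 note: 0% = growth of cultures given vehicle only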; settings: S. cerevisiae sgs1 mgt1 strain, at 50.0 µM, active compounds read high
Outline: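 Compounds are added to genetically altered yeast, and growth is compared with cultures given vehicle alone to give percent inhibition.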

[4] = NCI Yeast Anticancer Drug Screen. Data for the cln2 rad14 strain (AID 165);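 note: 0% = growth equal to vehicle treated cultures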; settings: S. cerevisiae cln2 rad14 strain, at 50.0 µM, active compounds read high
Outline: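 Growth inhibition, relative to vehicle-treated controls, is the read-out. The test organism is a yeast strain with defined genetic alterations, cln2 rad14.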

[5] = NCI Yeast Anticancer Drug Screen. Data for the bub3 strain (AID 167); settings: S. cerevisiae bub3 mutant strain, at 50.0 µM, active compounds read high
Outline: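 Readout: yeast growth inhibition, expressed relative to vehicle-only wells. The test organism is a mutant strain from a panel with lesions in DNA repair or checkpoint genes.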

[6] = NCI Yeast Anticancer Drug Screen. Data for the mlh1 rad18 strain (AID 175); settings: S. cerevisiae mlh1 rad18 strain growth inhibition; at 50.0 µM; active compounds read high
Outline: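 Cells of a genetically altered yeast strain, deficient in DNA damage repair, were treated with compound. Their growth was then compared with that of vehicle-treated cultures to give inhibition.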

Measured: growth inhibition

CCCCCCCCCSc1nc2ccccc2s1
inactive: [1] 12.8% | [2] 6.25% | [3] 18.2% | [4] 5.45% | [5] 14.5% | [6] -10.1%

CCCC(O)C(C)C(C)O (configuration not stated)
inactive: [1] -28.5% | [2] -16.1% | [3] -17.4% | [4] 25.1% | [5] -2.15% | [6] -8.75%

Cc1cn(C2CCCCC2O)c(=O)[nH]c1=O (configuration not stated)
inactive: [1] -15.8% | [2] -14% | [3] -2.85% | [4] 12.6% | [5] -15.1% | [6] -16.9%

COc1cc(NCCCCCCCNC(C)C)c2nccc(C)c2c1
inactive: [1] 26.7% | [2] 13.7% | [3] -6.25% | [4] 7.35% | [5] -2.7% | [6] -33.1%

O=C(N/N=C\c1coc([N+](=O)[O-])c1)N/N=C/c1ccoc1
inactive: [1] 0.75% | [2] 14.2% | [3] 3.65% | [4] -25.7% | [5] -8.35% | [6] 1.1%

Cc1c(C(=O)/C=C/c2ccc(N(C)C)cc2)c(=O)n(-c2ccccc2)n1C
inactive: [1] -7% | [2] -45.1% | [3] -36.1% | [4] -8.85% | [5] -29.7% | [6] -20.1%

O=C(O)CCSSCCCS(=O)O
inactive: [1] -26.6% | [2] -3% | [3] 36% | [4] 18.9% | [5] 0.45% | [6] -2.2%

Cc1nn(C)c(C#N)c1[N+](=O)[O-]
inactive: [1] -7.05% | [2] -30.3% | [3] -36.3% | [4] 4.4% | [5] -16.2% | [6] 0.8%

O=C(c1ccc(Cl)cc1)c1cc([N+](=O)[O-])cc([N+](=O)[O-])c1
inactive: [1] -0.35% | [2] 3% | [3] -2.45% | [4] -49.6% | [5] 22.8% | [6] -8.75%

COc1cccc(/C(Cl)=C(\C=O)c2cccc(OC)c2)c1
inactive: [1] 12.8% | [2] 19.1% | [3] 2.2% | [4] 10.7% | [5] 34% | [6] -10.1%

CCCc1ccc(N)cc1
inactive: [1] 3.25% | [2] -38.4% | [3] -9.1% | [4] -18.1% | [5] -24.4% | [6] -15.7%

CC(=O)OCC1OC(n2nnc(CCl)c2CCl)C(OC(C)=O)C(OC(C)=O)C1OC(C)=O (configuration not stated)
inactive: [1] 38.5% | [2] 8.7% | [3] 0.5% | [4] -3.15% | [5] -0.25% | [6] 8.45%

Nc1nc(=O)[nH]nc1SCc1ccccc1
inactive: [1] 39.2% | [2] 0.1% | [3] 1.05% | [4] 2.45% | [5] 10% | [6] 10.5%

Cc1ccc([N+](=O)[O-])cc1NC(=O)Oc1cc(=O)oc2ccccc12
inactive: [1] 3.2% | [2] 6.8% | [3] -6.9% | [4] -18.1% | [5] 1.7% | [6] -0.75%

CC(C)(C)OC(=O)CC1(O)CCCCC1
inactive: [1] 4.15% | [2] -5.9% | [3] -6.05% | [4] 4.75% | [5] 4% | [6] 8.05%

S=c1[nH]ncn2nc3ccccc3c12
inactive: [1] 0.15% | [2] 2.5% | [3] -2.25% | [4] -45.5% | [5] -3.85% | [6] 1.7%

Cc1c(C)c(CC(=O)N2CC2)c(C)c(C)c1CC(=O)N1CC1
inactive: [1] -23.4% | [2] 9.75% | [3] -3.9% | [4] -26.1% | [5] 2.65% | [6] -36.2%

CCc1ccccc1NC(=O)C(=O)C1C(=O)N(c2ccccc2)N=C1N (configuration not stated)
inactive: [1] -10.2% | [2] -31.4% | [3] -3% | [4] 21.4% | [5] -34.5% | [6] -22%

NC(C(=O)O)c1ccc(C(=O)O)cc1 (configuration not stated)
inactive: [1] 30.7% | [2] 15.6% | [3] -5.55% | [4] 18.8% | [5] -7.6% | [6] 20.5%

O=C(c1ccc(F)cc1)c1cccc(C(=O)c2ccc(F)cc2)n1
inactive: [1] -16.8% | [2] -24% | [3] -29.9% | [4] 8.15% | [5] -3.4% | [6] -36.1%

FC1(F)ON2CCc3ccccc3C2[C@H]1c1ccccc1 (some centres not stated)
inactive: [1] 13.3% | [2] 14.7% | [3] 10.2% | [4] 10% | [5] 22.4% | [6] -50%

CCOc1ccccc1NC(=S)NC1CCCCC1
inactive: [1] -8.65% | [2] -9.3% | [3] 3.7% | [4] -17.2% | [5] 25.1% | [6] -6.3%

CN(C)c1ccc(N=Nc2cc3c4ccccc4ccc3c3ccccc23)cc1
inactive: [1] 15.1% | [2] -10.2% | [3] 23.1% | [4] 1.6% | [5] 9.45% | [6] 23.3%

O=C(O)C1=CN=C(C(=O)O)NN1
inactive: [1] -24.4% | [2] -23.2% | [3] -28.8% | [4] 19.5% | [5] -4.15% | [6] -34.5%

O=c1cc(-c2cccs2)ss1
inactive: [1] 18.4% | [2] 5.25% | [3] -0.65% | [4] -34.6% | [5] 13.8% | [6] 25%

CC(C)C(C)(O)CO (configuration not stated)
inactive: [1] -21.9% | [2] 1.75% | [3] -1.2% | [4] 16.8% | [5] -6.2% | [6] -13.7%

CCCCCCCCCCCCCCCCOc1ccc(-c2cc(=O)n(C)n2C)cc1
inactive: [1] 6% | [2] -18.6% | [3] -19.1% | [4] -8.45% | [5] -2.9% | [6] -4.05%

CCOC(=C[P+](c1ccccc1)(c1ccccc1)c1ccccc1)OCC
inactive: [1] -6.5% | [2] 20.8% | [3] 2.35% | [4] -9.5% | [5] -3.6% | [6] -36%

N#CCCCCCCC(N)=O
inactive: [1] 4.4% | [2] -0.9% | [3] 6.4% | [4] -1.25% | [5] -5.6% | [6] -16.2%

OC1c2ccccc2-c2ccc(Cl)cc21 (configuration not stated)
inactive: [1] 23.8% | [2] 14.2% | [3] -7.15% | [4] -32.2% | [5] 4.15% | [6] 14.9%

C=C(CC)C(=O)c1ccc(OCC(=O)O)c(Cl)c1Cl
inactive: [1] 14.7% | [2] -15.9% | [3] 16.6% | [4] 16.1% | [5] 19.8% | [6] -8.35%

CC(=O)Nc1ccc2oc(C)nc2c1
inactive: [1] 23.9% | [2] -1.3% | [3] 8.3% | [4] 8.7% | [5] 13.2% | [6] 20.6%

COc1cc(C(=O)CC(=O)Cc2ccc3ccccc3n2)cc(OC)c1OC
inactive: [1] 2.75% | [2] 1.3% | [3] 0.9% | [4] -15.7% | [5] 2.05% | [6] 38.2%

CCCCCCC(C)CC1=C(O)c2ccccc2C(=O)C1=O (configuration not stated)
inactive: [1] -18.5% | [2] 7.55% | [3] -1.9% | [4] -38.4% | [5] 13.6% | [6] 5.25%

CCOC(=O)C(=O)C(CCc1ccc2ccc3cccc4ccc1c2c34)C(=O)OCC (configuration not stated)
inactive: [1] 10.2% | [2] 20.9% | [3] 6.55% | [4] -21.8% | [5] 0.35% | [6] 31.4%

N#CC(C#N)=CN1CCNC1=S
inactive: [1] 14.3% | [2] -1.2% | [3] 20.4% | [4] 16.6% | [5] 17.6% | [6] 17.6%

CC1c2c(cc(=O)n(Cc3ccccc3)c2O)C(=O)N1Cc1ccccc1 (configuration not stated)
inactive: [1] -12.6% | [2] 16.9% | [3] 3.85% | [4] 4.75% | [5] -23.6% | [6] 8.85%
